Data: PubChem BioAssay (NCATS)
Inconclusive results are not listed. Values without a mark were called inactive. Calls follow the shape of the dose curve; as a rule, active = well fitted cell-killing curve with a large enough effect; inconclusive = small, poorly fitted or top-dose-only effect; inactive = flat fitted curve, though single readings scatter.

test: Cell Viability - LYMP1-003 - Assay at 40 hr (AID 964); conditions: LYMP1-003 lymphoblastoid viability; series mostly up to 92.2 µM; activity change, negative = cytotoxic: at the top concentration; also: nearly all actives have a fitted effect of over 60% in size
Text: NIH Chemical Genomics Center [NCGC]
NIH Molecular Libraries Screening Centers Network [MLSCN]
National Institutes of Environmental Health Sciences [NIEHS]
National Toxicology Program [NTP]
We have developed a 1536-well cell-based assay for quantitative high throughput screening (qHTS) against a number of cell lines to determine in vitro cytotoxicity of small molecules. This particular assay uses a human lymphoblastoid cell line (LYMP1-003) purchased from Coriell Institute for Medical Research.
NCGC Assay Protocol Summary:
The CellTiter-Glo luminescent cell viability assay (Promega) is a homogeneous method to measure the number of viable cells in culture. The end point readout of this assay is based on quantitation of intracellular ATP, an indicator of metabolic activity, using the luciferase reaction. Luciferase catalyzes the oxidation of beetle Luciferin to oxyluciferin and light in the presence of ATP. The luminescent signal is proportional to amount of ATP present.
Using the CellTiter-Glo luminescent cell viability assay, the amount of cellular ATP was measured in the lymphoblastoid cell line with complete culture medium following compound treatment for 40 hours. The assay was performed in opaque white Kalypsys 1536-well plates. In the screen, tetraoctylammonium bromide was used as positive control. Library compounds were measured for their ability to cause acute toxicity in the cell line, as reflected by a decrease in intracellular ATP levels, in a concentration-dependent manner. […] AC50 values were determined from concentration-response data modeled with the standard Hill equation.
qHTS protocol for CellTiter Glo lymphoblastoid cellular assay
[Step] [Parameter] [Value] [Description]
1. Reagent; 5 uL; 2500 lymphoblastoid cells/well
2. Time; 5 hr; 37 C incubation
4. Controls; 23 nL; Tetraoctylammonium bromide 6.4pM to 92 uM
5. Time; 40 hr; 37 C incubation
6. Reagent; 5 uL; CellTiter Glo reagent
7. Time; 30 min; Room Temperature
8. Detection; Luminescence; Viewlux plate reader
Keywords: cell viability, cytotoxicity, lymphoblastoid cell line, luminescence, NTPHTS, NTPHTS_NCGC, NIEHS, DSSTox, MLSMR, MLSCN, NIH Roadmap, qHTS, NCGC
% is scaled to controls: 0 for no effect and ±100 for the full control effect.

Structure (SMILES) | activity change, negative = cytotoxic
Cc1ccc(N)cc1Cl | -0.299%
CCBr | 5.57%
CC(=O)[O-].CC(=O)[O-].CC(=O)[O-].[Cr+3] | -9.27%
Cc1ccc2c(C)cccc2c1 | -0.926%
CCSC(=O)N1CCCCCC1 | -16.6%
O=[N+]([O-])CCO | -4.92%
O=P(OCCCl)(OCCCl)OCCCl | 6.55%
O=[N+]([O-])/C=C/c1ccccc1 | -6.54%
CC(C)(C)c1ccccc1O | -3.38%
CCCN(CCC)c1c([N+](=O)[O-])cc(C(F)(F)F)cc1[N+](=O)[O-] | -1.81%
ClC=CCl | -15.6%
CC(C)CON=O | 2.43%
O=C(Cl)c1ccccc1F | -9.2%
CC(C)C#N | -7.31%
Clc1ccc(C(Cl)(Cl)Cl)cc1Cl | -5.3%
CCCCCCCCCCCOC(=O)c1ccccc1C(=O)OCCCCCCCCCCC | -14.4%
ClCCOCCCl | -2.03%
Nc1c(Cl)cc([N+](=O)[O-])cc1Cl | -2.89%
O=C(Cl)OCc1ccccc1 | -14.2%
O=C(O)C(Br)CBr (stereo not given) | -26.2%

Structure (SMILES) | activity change, negative = cytotoxic
O=[N+]([O-])c1ccc(O)c([N+](=O)[O-])c1 | -17.3%
O=C(O)c1cccc(Cl)c1 | -4.44%
O=[N+]([O-])c1cc(Cl)c(Cl)c(Cl)c1 | -5.38%
Brc1ccc(Oc2ccc(Br)cc2Br)c(Br)c1 | -1.85%
Clc1cccc2ccccc12 | -9.74%
Nc1ccc(-c2ccc(N)cc2)cc1 | -10.6%
c1ccc(NNc2ccccc2)cc1 | 0.732%
O=C(O)CBr | -3.8%
Cc1ccc(OP(=O)(Oc2ccc(C)cc2)Oc2ccc(C)cc2)cc1 | -8.96%
Nc1ccc(Cl)c(Cl)c1 | -11.3%
C1CC2OC2CC1C1CO1 (stereo not given) | 13%
CN(C)C(=O)Nc1cccc(C(F)(F)F)c1 | -3.03%
Oc1c(Cl)c(Cl)cc(Cl)c1Cl | -8.74%
Clc1ccccc1 | -4.05%
CCNCC | -17.5%
BrCC(Br)C1CCC(Br)C(Br)C1 (stereo not given) | -7.15%
C=CCOCC1CO1 (stereo not given) | -11.3%
BrCCc1ccccc1 | -2.66%
CCC(Cl)[N+](=O)[O-] (stereo not given) | -3.45%
Oc1cc(Cl)ccc1Cl | 0.0065%
